Results as given in PubChem BioAssay (NCI).
This is part of a sample that, as a whole, favours compounds with a hit. Of some 79,000 tested, about 15% had one in any assay. Calls of active or inactive are those of the source. Rule as the data show it: active = growth inhibition above about 70%; inactive = the rest.

Tests used:
[1] = NCI Yeast Anticancer Drug Screen. Data for the rad50 strain (AID 155);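 also: 0% = growth of vehicle-only cultures of the same strain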; details: S. cerevisiae rad50 strain growth inhibition, stronger effect = higher value
Outline: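 Genetically altered yeast (DNA repair pathway); compound treatment; growth inhibition vs vehicle ctrl.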

[2] = NCI Yeast Anticancer Drug Screen. Data for the mec2-1 strain (AID 157); details: S. cerevisiae mec2-1 strain, stronger effect = higher value
Outline: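 Cells of the genetically defined mec2-1 yeast strain are incubated with test compound. Inhibition of growth is calculated against vehicle-treated controls.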

[3] = NCI Yeast Anticancer Drug Screen. Data for the sgs1 mgt1 strain (AID 161);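 also: 0% = growth of cultures given vehicle only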; details: S. cerevisiae sgs1 mgt1 strain, stronger effect = higher value
Outline: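 Inhibition of yeast growth, normalised to vehicle-treated controls, is reported for a strain bearing genetic alterations in DNA damage repair.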

[4] = NCI Yeast Anticancer Drug Screen. Data for the cln2 rad14 strain (AID 165);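 also: 0% = growth equal to vehicle treated cultures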; details: S. cerevisiae cln2 rad14 strain, stronger effect = higher value
Outline: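 The screen exposed genetically defined yeast (cln2 rad14) to test compounds and scored growth inhibition relative to vehicle-treated controls.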

[5] = NCI Yeast Anticancer Drug Screen. Data for the bub3 strain (AID 167); details: S. cerevisiae bub3 mutant strain, stronger effect = higher value
Outline: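 Yeast carrying a defined mutation is treated with each compound, and growth is compared with that of vehicle-exposed cells to give inhibition.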

[6] = NCI Yeast Anticancer Drug Screen. Data for the mlh1 rad18 strain (AID 175); details: S. cerevisiae mlh1 rad18 strain growth inhibition, stronger effect = higher value
Outline: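 Compound-treated yeast growth, normalised to vehicle controls. Strain bears defined DNA repair mutations.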

[7] = at 5.0 µM (retest, dose inferred, filed as 0.5)
[8] = at 50.0 µM (retest, dose inferred, filed as 5.0)

Measured: growth inhibition

O=Cc1ccc2ccc3ccccc3c2c1
active: [1]; [8] 85% | [1]; at 50.0 µM 85.9% | [3]; at 50.0 µM 79.1% | [4]; [8] 94% | [5]; [8] 95% | [5]; at 50.0 µM 70.8% | [6]; [8] 93% | [6]; at 50.0 µM 84.9%
inactive: [1]; [7] -8% | [2]; [7] 8% | [2]; [8] 66% | [2]; at 50.0 µM 41.4% | [3]; [7] 6% | [3]; [8] 56% | [4]; [7] -19% | [4]; at 50.0 µM 21.2% | [5]; [7] -27% | [6]; [7] -7%

O=C1c2ccccc2C(O)(c2ccccc2)c2c(Cl)cccc21 (stereo not given)
inactive: [1]; [7] -1% | [1]; [8] 27% | [2]; [7] -6% | [2]; [8] 26% | [3]; [7] 0% | [3]; [8] 28% | [4]; [7] 1% | [4]; [8] 21% | [5]; [7] -5% | [5]; [8] 14% | [6]; [7] -12% | [6]; [8] 41%
active: [1]; at 50.0 µM 82.6% | [2]; at 50.0 µM 90.7% | [3]; at 50.0 µM 80.8% | [4]; at 50.0 µM 75.2% | [5]; at 50.0 µM 80% | [6]; at 50.0 µM 96.7%

COC(=O)/C=C(\Cl)C(=O)OC
active: [1]; [8] 84% | [1]; at 50.0 µM 99.3% | [2]; [8] 99% | [2]; at 50.0 µM 99.7% | [3]; [8] 98% | [3]; at 50.0 µM 99.5% | [4]; [8] 99% | [4]; at 50.0 µM 97.5% | [5]; [8] 97% | [5]; at 50.0 µM 99.5% | [6]; [8] 98% | [6]; at 50.0 µM 99.2%
inactive: [1]; [7] 8% | [2]; [7] 16% | [3]; [7] 5% | [4]; [7] 19% | [5]; [7] 19% | [6]; [7] 7%

ON1CCc2c([nH]c3ccccc23)C1c1ccc(Cl)cc1 (stereo not given)
inactive: [1]; [7] -8% | [1]; at 50.0 µM 54.5% | [2]; [7] -9% | [2]; at 50.0 µM 34.4% | [3]; [7] 1% | [4]; [7] -8% | [4]; at 50.0 µM 55.7% | [5]; [7] -6% | [5]; at 50.0 µM 40.1% | [6]; [7] -2%
active: [1]; [8] 93% | [2]; [8] 91% | [3]; [8] 98% | [3]; at 50.0 µM 85.4% | [4]; [8] 88% | [5]; [8] 96% | [6]; [8] 96% | [6]; at 50.0 µM 79.2%

CC12CCCCC1CCC(Br)C2=O (stereo not given)
inactive: [1]; [7] -115% | [1]; [8] -2% | [1]; at 50.0 µM 59% | [2]; [7] -40% | [2]; [8] -18% | [2]; at 50.0 µM 41.5% | [3]; [7] -51% | [3]; [8] 22% | [4]; [7] -50% | [4]; [8] -35% | [4]; at 50.0 µM -17.7% | [5]; [7] -57% | [5]; [8] -34% | [5]; at 50.0 µM 13.1% | [6]; [7] -128% | [6]; [8] -55% | [6]; at 50.0 µM 61.6%
active: [3]; at 50.0 µM 70.2%

CCN1CC(=O)N(C)C1=S
active: [1]; at 50.0 µM 84.7% | [2]; at 50.0 µM 71.2% | [3]; at 50.0 µM 89% | [4]; at 50.0 µM 74.9% | [5]; at 50.0 µM 83.8% | [6]; at 50.0 µM 79.5%
inactive: [1]; [7] -9% | [1]; [8] 5% | [2]; [7] -6% | [2]; [8] -19% | [3]; [7] 8% | [3]; [8] -11% | [4]; [7] 20% | [4]; [8] 39% | [5]; [7] 12% | [5]; [8] 18% | [6]; [7] -5% | [6]; [8] -41%

CN(N(P(c1ccccc1)c1ccccc1)P(c1ccccc1)c1ccccc1)P(c1ccccc1)c1ccccc1
active: [1]; at 50.0 µM 88.7% | [2]; at 50.0 µM 81.9% | [3]; at 50.0 µM 88.2% | [5]; at 50.0 µM 76.5% | [6]; at 50.0 µM 93.2%
inactive: [1]; [7] -1% | [1]; [8] 2% | [2]; [7] -5% | [2]; [8] 9% | [3]; [7] -15% | [3]; [8] 2% | [4]; [7] 2% | [4]; [8] 0% | [4]; at 50.0 µM 64.2% | [5]; [7] 1% | [5]; [8] -4% | [6]; [7] -14% | [6]; [8] -17%

Nc1c(C(=O)O)cccc1[N+](=O)[O-]
inactive: [1]; [7] 2% | [1]; [8] -1% | [1]; at 50.0 µM -5.1% | [2]; [7] 1% | [2]; [8] -2% | [2]; at 50.0 µM 9.25% | [3]; [7] -1% | [3]; [8] -1% | [3]; at 50.0 µM -9.1% | [4]; [7] -1% | [4]; [8] 3% | [4]; at 50.0 µM 23.2% | [5]; [7] 1% | [5]; [8] 0% | [5]; at 50.0 µM -2.1% | [6]; [7] 1% | [6]; [8] 3% | [6]; at 50.0 µM -5.05%

O=C(c1ccc(Cl)cc1)C1OC12C(=O)Nc1c(Cl)cc(Cl)cc12 (stereo not given)
active: [1]; [8] 99% | [1]; at 50.0 µM 99.2% | [2]; [8] 99% | [2]; at 50.0 µM 99.2% | [3]; [8] 99% | [3]; at 50.0 µM 99.2% | [4]; [8] 99% | [4]; at 50.0 µM 99.1% | [5]; [8] 99% | [5]; at 50.0 µM 99.2% | [6]; [8] 99% | [6]; at 50.0 µM 98.5%
inactive: [1]; [7] 1% | [2]; [7] 3% | [3]; [7] 22% | [4]; [7] 5% | [5]; [7] -1% | [6]; [7] 4%

CC(=O)c1ccc2c(c1)CC1(C2)Cc2cc3c(c(C(=O)O)c2C1)CCC3 (stereo not given)
active: [1]; [8] 95% | [1]; at 50.0 µM 90.3% | [2]; [8] 95% | [2]; at 50.0 µM 90.1% | [3]; [8] 99% | [3]; at 50.0 µM 94.5% | [4]; [8] 95% | [4]; at 50.0 µM 95% | [5]; [8] 95% | [5]; at 50.0 µM 85.8% | [6]; [8] 97% | [6]; at 50.0 µM 88.6%
inactive: [1]; [7] 0% | [2]; [7] 10% | [3]; [7] 34% | [4]; [7] -3% | [5]; [7] 1% | [6]; [7] 15%
